Laboratory results as given in publication PMC5540273 (PLoS ONE, 2017).

How the values were obtained:
Conditions in all cases: concentration: 1 μM, replicates: in singlicate; n = 1
VEGFR2 = system: T1, VEGFR2
T1 construct: gene KDR

VPS34 = system: T2, VPS34
T2 construct: gene PIK3C3

VRK2 = system: VRK2
WEE1 = system: WEE1
WEE2 = system: WEE2
WNK1 = system: WNK1
WNK2 = system: WNK2
WNK3 = system: WNK3
WNK4 = system: WNK4
YANK1 = system: T3, YANK1
T3 construct: gene STK32A

YANK2 = system: T4, YANK2
T4 construct: gene STK32B

YANK3 = system: T5, YANK3
T5 construct: gene STK32C

YES = system: T6, YES
T6 construct: gene YES1

YSK1 = system: T7, YSK1
T7 construct: gene STK25

YSK4 = system: T8, YSK4
T8 construct: gene MAP3K19

ZAK = system: ZAK
ZAP70 = system: ZAP70
p38-alpha = system: T9, p38-alpha
T9 construct: gene MAPK14

p38-beta = system: T10, p38-beta
T10 construct: gene MAPK11

p38-delta = system: p38-delta
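Further: KINOMEscan kinase panel screen.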

| Structure (SMILES) | %Inh (VEGFR2) [%] | %Inh (VPS34) [%] | %Inh (VRK2) [%] | %Inh (WEE1) [%] | %Inh (WEE2) [%] | %Inh (WNK1) [%] | %Inh (WNK2) [%] | %Inh (WNK3) [%] | %Inh (WNK4) [%] | %Inh (YANK1) [%] | %Inh (YANK2) [%] | %Inh (YANK3) [%] | %Inh (YES) [%] | %Inh (YSK1) [%] | %Inh (YSK4) [%] | %Inh (ZAK) [%] | %Inh (ZAP70) [%] | %Inh (p38-alpha) [%] | %Inh (p38-beta) [%] | %Inh (p38-delta) [%] |
| --- | --- | --- | --- | --- | --- | --- | --- | --- | --- | --- | --- | --- | --- | --- | --- | --- | --- | --- | --- | --- |
| O=C(Nc1n[nH]c2nc(-c3ccco3)c(Br)cc12)C1CCN(Cc2ccccc2)C1.O=C(O)[C@H](O)[C@@H](O)C(=O)O (centres unmarked) [SB-742034] | 7 | 0 | 0 | 0 | 8 | 0 | 0 | 0 | 2 | 0 | 9 | 0 | 12 | 0 | 56 | 0 | 35 | 13 | 15 | 7 |
| Fc1ccc(-c2nn3cccc(F)c3c2-c2ccncc2)cc1 [GW475620] | 1 | 15 | 22 | 0 | 5 | 5 | 20 | 5 | 9 | 28 | 46 | 12 | 5 | 0 | 14 | 25 | 3 | 97.6 | 16 | 21 |
| COc1ccc(CSc2nnc(-c3ccc4nccn4c3)o2)cc1C(F)(F)F | 10 | 7 | 7 | 9 | 0 | 0 | 0 | 0 | 2 | 20 | 8 | 0 | 0 | 14 | 92.3 | 0 | 0 | 4 | 21 | 0 |
| CS(=O)(=O)Cc1ccc(Nc2nccc(-c3c(-c4cccc(NC(=O)C5CCCCC5)c4)nn4ncccc34)n2)cc1 [GSK350559] | 29 | 0 | 49 | 0 | 0 | 0 | 14 | 0 | 44 | 26 | 13 | 3 | 36 | 0 | 16 | 15 | 22 | 2 | 6 | 0 |
| O=C1NC(=O)C(c2ccc(Cl)cc2)=C1Nc1ccc(O)cc1 [SB-340867] | 0 | 2 | 0 | 0 | 0 | 0 | 48 | 0 | 0 | 0 | 0 | 0 | 0 | 8 | 10 | 22 | 0 | 0 | 0 | 0 |
| CC(C)c1ccc(O)cc1Nc1ccnc2ccc(C(F)(F)F)cc12 [GW482059] | 0 | 15 | 0 | 0 | 5 | 1 | 0 | 0 | 0 | 0 | 2 | 0 | 0 | 0 | 73 | 9 | 0 | 0 | 0 | 1 |
| O=C(Nc1n[nH]c2cc(-c3ccsc3)ccc12)C1CC1 [SB-732932] | 13 | 27 | 0 | 0 | 13 | 18 | 34 | 18 | 9 | 0 | 0 | 20 | 12 | 5 | 94.7 | 5 | 0 | 16 | 8 | 0 |
| Cc1c(Cn2c3ccccc3n3c(=O)cc(N4CCOCC4)nc23)cccc1C(F)(F)F [GSK2306394] | 0 | 80 | 0 | 0 | 3 | 2 | 23 | 0 | 0 | 0 | 0 | 13 | 6 | 0 | 7 | 1 | 0 | 22 | 0 | 17 |
| Cc1ccc(NC(=O)Nc2ccccc2F)cc1-c1ccc(C(=O)Nc2ccncc2)cc1 [GSK1398477] | 0 | 11 | 0 | 26 | 12 | 2 | 0 | 0 | 0 | 5 | 12 | 16 | 26 | 3 | 86 | 60 | 0 | 36 | 12 | 36 |
| COc1cccc(C2=C(Nc3cc(Cl)c(O)c(Cl)c3)C(=O)NC2=O)c1 [SB-390767] | 0 | 0 | 20 | 0 | 0 | 20 | 0 | 16 | 17 | 0 | 0 | 4 | 19 | 0 | 30 | 0 | 0 | 0 | 0 | 39 |
